# Data: PubChem BioAssay AID1778 (Sanford-Burnham Center for Chemical Genomics, 2009)
# Screen size: about 290,000 compounds; about 260 (0.09%) were called active. No stated cut-off is given here; in the data, active means inhibition above about 50%; inactive means the rest. This excerpt belongs to a sample that is enriched for actives. Entries with a potency or affinity are not part of this list.
# Target: Kappa-type opioid receptor (Homo sapiens) (UniProt P41145)
# Assay: kappa opioid receptor blockers – cell-based, luminescence, uHTS (AID 1778)
# Details: KOR beta-arrestin recruitment, antagonist mode, active compounds read high; at 10 µM unless noted
# Kappa-type opioid receptor (Homo sapiens), sequence (P41145 whole entry, looked up): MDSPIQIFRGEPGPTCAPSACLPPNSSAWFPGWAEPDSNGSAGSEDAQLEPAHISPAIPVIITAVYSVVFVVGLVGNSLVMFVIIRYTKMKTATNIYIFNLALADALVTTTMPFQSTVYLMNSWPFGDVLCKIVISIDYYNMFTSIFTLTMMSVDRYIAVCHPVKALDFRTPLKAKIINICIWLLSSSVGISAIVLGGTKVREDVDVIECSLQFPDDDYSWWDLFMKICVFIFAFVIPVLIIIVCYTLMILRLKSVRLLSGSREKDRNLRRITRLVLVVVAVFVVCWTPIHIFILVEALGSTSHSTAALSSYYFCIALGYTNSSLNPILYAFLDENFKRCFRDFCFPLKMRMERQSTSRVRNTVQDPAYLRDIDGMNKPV
row,SMILES,inhibition
1,NNC(=O)c1ccc(CSc2cccc3cccnc23)cc1,-21.6% (inactive)
2,C#CCOCCOCCOCCNc1nc(N2CCN(C(=O)[C@H](Cc3ccc(O)cc3)n3cc([C@@H](N)CC(C)C)nn3)CC2)nc(N2CCN(C(=O)[C@H](Cc3cc4ccccc4[nH]3)n3cc([C@@H](N)CC(C)C)nn3)CC2)n1,10.8% (inactive)
3,Cn1c(CNC(=O)c2ccccc2F)nnc1SCC(=O)NCc1ccccc1,-10.1% (inactive)
4,Cc1nc(Cl)c(C(=O)NCc2ccccc2)c(C)c1Cl,7.6% (inactive)
5,COc1ccc(SCC(=O)c2cc(C)c(OC(=S)N(C)C)c(C)c2)cc1,-46.3% (inactive)
6,CCCc1nc2oc3c(N4CCNCC4)ncnc3c2c2c1CCCC2,14.5% (inactive)
7,CCOc1ccc(C(=O)NCC(=O)OCC(=O)N2CCCCC2)cc1,-18.2% (inactive)
8,COc1cc2c(cc1OC)C1(CCCC1)CNC2C (stereo unspecified),7.4% (inactive)
9,CN(CC(=O)NCCc1ccccc1)S(=O)(=O)c1cccc2nsnc12,-1.3% (inactive)
10,CCN(CC(=O)Nc1ccccc1C(F)(F)F)C(=O)CCc1nc2ccccc2c(=O)[nH]1,-11.6% (inactive)
11,C/C(=N\NC(=O)c1cc(Br)ccc1O)c1cccs1,-5.5% (inactive)
12,O=C(NC1CC2CCCC(C1)N2Cc1ccccc1)c1ccc([N+](=O)[O-])cc1 (stereo unspecified),29.6% [at 20 µM] (inactive)
13,COCCn1c(SCC(=O)N2CCCC2)nnc1-c1ccco1,10.6% (inactive)
14,Cc1cc(C)cc(N2C(N)=NC(N)=NC2c2ccccc2F)c1 (stereo unspecified),1.5% (inactive)
15,COc1ccc(C)cc1NC(=O)CN(c1ccc(F)cc1)S(C)(=O)=O,-4.9% (inactive)
16,Cc1csc(NC(=S)Nc2cccc(Cl)c2)n1,57.9% (active)
17,C/C(=N\NC(=O)c1ccccn1)C12CC3CC(CC(C3)C1)C2,-17.6% (inactive)
18,CCCC(=O)OCCNc1cc(Sc2nc3ccccc3[nH]2)c2nonc2c1[N+](=O)[O-],49.9% (inactive)
19,CCOC(=O)c1cnn(-c2nc3sc4c(c3c(=O)[nH]2)CCCC4)c1N,75% (active)
20,COc1ccc(C(=O)/C=C/C(=O)N(CC(=O)NC2CCCCC2)CC2CCCO2)c(O)c1 (stereo unspecified),82.5% (active)
21,C=CCNC(=S)N/N=C(\C)c1cccc(OC)c1,26.1% (inactive)

row,SMILES,inhibition
1,O=C(Oc1cccc2cccnc12)c1cccc([N+](=O)[O-])c1,-16.3% [at 20 µM] (inactive)
2,O=C(Cc1cccs1)Nc1ccccc1C(=O)O,27.3% (inactive)
3,CC(CCc1ccccc1)NC(=O)c1cccc(F)c1 (stereo unspecified),-19.3% [at 20 µM] (inactive)
4,O=C(NC(NC(=S)Nc1cccc(C(=O)O)c1)C(Cl)(Cl)Cl)OCc1ccccc1 (stereo unspecified),3.3% (inactive)
5,COCCN=c1scc(-c2ccccc2)n1/N=C/c1c[nH]c2ccccc12,38.5% (inactive)
6,CCOc1ccc2nc(NC(=O)c3cnccn3)sc2c1,-3.8% (inactive)
7,CC(NC(=O)CN1CCCC1)C12CC3CC(CC(C3)C1)C2 (stereo unspecified),-12% (inactive)
8,O=C(Nc1nnc(-c2cccs2)o1)c1cccc(C(F)(F)F)c1,100% (active)
9,O=C(NC(NC(=S)Nc1cccc(Cl)c1)C(Cl)(Cl)Cl)OCc1ccccc1 (stereo unspecified),5.1% (inactive)
10,COc1ccccc1N1CCN(Cc2ccc(O)c3ncccc23)CC1,-12.2% (inactive)
11,Fc1ccc(-c2ccnc(=S)[nH]2)cc1,2.9% (inactive)
12,CN(C)CC(CCCCC(CN(C)C)C(=O)c1ccccc1)C(=O)c1ccccc1 (stereo unspecified),12.5% (inactive)
13,Fc1ccccc1-c1nc(-c2cnccc2C(F)(F)F)no1,11.7% (inactive)
14,O=C(NC1(C(F)(F)F)OCCO1)c1ccc(F)cc1,-28.6% [at 20 µM] (inactive)
15,Cc1ccc(NS(=O)(=O)c2cccc3cccnc23)c(Cl)c1,19.4% (inactive)
16,N/C(=N\OC(=O)c1ccc2c(c1)OCO2)c1cccnc1,-2.2% [at 20 µM] (inactive)
17,CCOC(=O)C(C(C)C)C(N)Cc1ccc(F)cc1 (stereo unspecified),-13.5% (inactive)
18,Cc1c(N2C(=O)/C(=C/c3ccccc3)SC2=S)c(=O)n(-c2ccccc2)n1C,-9.4% (inactive)
19,O=C(Nc1ccc(Oc2ccccc2)cc1)c1cnc2n(c1=O)CCS2,0.1% (inactive)
20,NS(=O)(=O)c1ccc(CCNC(=O)CSc2nc3ccsc3c(=O)n2CCCCC(=O)O)cc1,3% (inactive)
21,O=C(CCN1C(=O)S/C(=C/c2ccc(Cl)cc2)C1=O)N1CCOCC1,36.7% (inactive)

row,SMILES,inhibition
1,Cc1cc2nnc(SCC(=O)Nc3cc(S(=O)(=O)N4CCOCC4)ccc3Cl)n2c2ccccc12,-21.8% (inactive)
2,Cc1cccc(C(=O)c2ccccc2C(=O)O)c1,19.6% (inactive)
3,O=C(NC1CC2CCCC(C1)N2Cc1ccccc1)c1cccc(F)c1 (stereo unspecified),34.5% (inactive)
4,CN(C)c1ccc(P(=O)(Nc2cccc(C(F)(F)F)c2)N2CCOCC2)c(NC(=O)c2cccs2)c1 (stereo unspecified),41.3% (inactive)
5,Cc1cccc(-n2c(SCc3ccc(C#N)cc3)nnc2-c2c[nH]c3ccccc23)c1,6.1% (inactive)
6,Cn1c(=O)c(C(=O)NCc2ccccc2Cl)c(O)c2ccccc21,-41.3% [at 20 µM] (inactive)
7,O=C(O)CCC(=O)N1N=C(c2cccs2)CC1c1cccc([N+](=O)[O-])c1 (stereo unspecified),-24.4% [at 20 µM] (inactive)
8,CC(C)Cn1c(C(C)NC(=O)Cc2ccccc2)nc2ccccc21 (stereo unspecified),-13.7% (inactive)
9,CCOC(=O)c1cc(-c2ccc(N3CCOCC3)cc2)nn1-c1ccc(F)cc1F,21.8% (inactive)
10,CCCN1C(=O)/C(=C\C=C2/Sc3ccccc3N2CCO)SC1=S,17.8% (inactive)
11,N=C1SCC(=O)N1c1nc(-c2ccccc2)cs1,23.4% (inactive)
12,Cc1ccc(C)c(S(=O)(=O)N2CCC3(CC2)OCCO3)c1,11.1% (inactive)
13,Cc1ccc2ccc3ccc(C)nc3c2n1,-8.8% [at 20 µM] (inactive)
14,CCC(=O)NC1CC2CCCC(C1)N2Cc1ccc(C)cc1 (stereo unspecified),2.1% (inactive)
15,O=C(Nc1ccc(C(F)(F)F)cc1)c1ccc2ncsc2c1,-15.9% (inactive)
16,CCC(=O)Nc1ccc(NC(=O)c2cccc3ccccc23)cc1,-36.8% [at 20 µM] (inactive)
17,COc1ccc(N(CC(=O)Nc2ccc(S(=O)(=O)N3CCOCC3)cc2)S(=O)(=O)c2ccccc2)cc1,-0.6% (inactive)
18,N#Cc1ccc(CN2CCN(C(=O)c3ccccc3)CC2)c(Cl)c1,-1.5% (inactive)
19,O=C(Oc1ccc(Cl)c2cccnc12)c1ccco1,6.4% (inactive)
